Our source for the outcome and AC50 values is PubChem BioAssay (EPA / NIEHS).

Results filed as inconclusive are left out. Active and inactive are the calls of the source. How the source made its calls, unless noted: active means hit-call score of the fitted dose curve at least 0.9, where 1 is the maximum; inactive means score below 0.9.

Test [1] is described as follows: ACEA_ER_80hr: ACEA Biosciences xCELLigence Real-Time Cell Analysis on Estrogen Receptor Agonism for Proliferation (AID 2282667; active means hit-call score of the fitted dose curve at least 0.9, where 1 is the maximum). The note with it: T47D proliferation, impedance (xCELLigence), 80 h. A digest of the protocol:
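Real-time electrical impedance tracked growth of the human breast line T47D, with the 80 h post-dosing value used. Dosing spanned eight 1:4 steps down from a 100 uM final top concentration, run in duplicate.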

Test [2] in a line: ATG_CRE_CIS: Attagene CIS-FACTORIAL HepG2 Assay for human cAMP Responsive Element (CRE) binding protein 3 (AID 2282926). The note with it: HepG2 CRE cis-reporter, Attagene multiplexed mRNA; actives raise or lower the signal. An outline of the steps: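 Assay format: transient reporter transfection of HepG2, 24 h treatment, total RNA isolation with DNase I step. Reporter abundance read by fluorescence after PCR and capillary separation; DMSO-normalised gain or loss fitting.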

In test [3] the target is CCAAT/enhancer-binding protein beta (Homo sapiens) (UniProt P17676). Put plainly: ATG_C_EBP_CIS: Attagene CIS-FACTORIAL HepG2 Assay for human CCAAT/Enhancer Binding Protein (C/EBP) beta (AID 2282927). The conditions noted are these: HepG2 Attagene cis-factorial transcription factor reporter; actives raise or lower the signal. An outline of the steps: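 HepG2, transient MRTU transfection, 24 h treatment. RT-PCR plus CE fluorescence; DMSO negative control, bidirectional fit.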

The nature of test [4]: ATG_CMV_CIS: Attagene CIS-FACTORIAL HepG2 Assay for human CMV (Internal Marker) (AID 2282928).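 Further: endpoint acts as a background internal control marker rather than a target.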 The note with it: HepG2 CMV promoter reporter, transcription factor profiling; actives raise or lower the signal. A digest of the protocol: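 Reporter transcripts from transfected HepG2 cells are isolated after 24 h of chemical dosing, reverse-transcribed and amplified. Fragments labeled with 6-FAM are cut with HpaI and quantified by capillary electrophoresis; DMSO defines baseline.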

The nature of test [5]: ATG_DR4_LXR_CIS: Attagene CIS-FACTORIAL HepG2 Assay for human Liver X Receptor (LXR), DR4 submotif (AID 2282929). The conditions noted are these: HepG2 Attagene DR4 cis-reporter, mRNA transcription; actives raise or lower the signal. A digest of the protocol: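 Fluorescence intensity of labelled reporter cDNA fragments, separated by capillary electrophoresis, gives the signal. HepG2 cells bearing cis-regulated reporter constructs were treated 24 h; activity fitted bidirectionally relative to DMSO negative control.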

Test [6] has as its target Aryl hydrocarbon receptor (Homo sapiens) (UniProt P35869). The test can be described thus: ATG_Ahr_CIS: Attagene CIS-FACTORIAL HepG2 Assay for human Aryl Hydrocarbon Receptor (Ahr) (AID 2282930). The note with it: HepG2 AhR cis-factorial reporter transcription; actives raise or lower the signal. A digest of the protocol: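 Endogenous factor activity is tracked through cis-promoter reporter units transfected into HepG2 cells. Transcript levels at 24 h are read by fluorescent RT-PCR and capillary electrophoresis, with activity in either direction scored relative to DMSO.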

The nature of test [7]: ATG_AP_1_CIS: Attagene CIS-FACTORIAL HepG2 Assay for human Activator Protein 1 (AP-1) (AID 2282931). The conditions noted are these: HepG2 Attagene cis-factorial AP-1 reporter mRNA; actives raise or lower the signal. A digest of the protocol: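 Multiplexed HepG2 reporter assay, 24 h dosing. mRNA induction detected by RT-PCR plus capillary electrophoresis. Activity fitted in both directions against DMSO.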

Test [8] can be described thus: ATG_AP_2_CIS: Attagene CIS-FACTORIAL HepG2 Assay for human Activator Protein 2 (AP-2) (AID 2282932). The note with it: HepG2 AP-2 cis-reporter, Attagene transcription factor profiling; actives raise or lower the signal. A digest of the protocol: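 Read-out: fluorescent reporter mRNA via RT-PCR and capillary electrophoresis, 24 h post-dose in transiently transfected HepG2. Endogenous factors drive cis-promoter reporters; gain or loss of signal fitted bidirectionally against DMSO.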

Test [9] can be described thus: ATG_BRE_CIS: Attagene CIS-FACTORIAL HepG2 Assay for human Bone Morphogenetic Protein (BMP) Response Element (BRE) (AID 2282933). The note with it: HepG2 BMP response element reporter, Attagene transcription factor profiling; actives raise or lower the signal. A digest of the protocol: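 Endogenous transcription factor activity at a BMP response element was monitored in transfected HepG2 cells 24 h after dosing. Fluorescent RT-PCR products were resolved by capillary electrophoresis, and activity was fitted in both directions versus DMSO.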

Test [10] addresses Retinoic acid receptor alpha (Homo sapiens) (UniProt P10276). The test can be described thus: ATG_DR5_RAR_CIS: Attagene CIS-FACTORIAL HepG2 Assay for human Retinoic Acid Receptor Alpha (RARE), DR5 submotif (AID 2282934). The conditions noted are these: HepG2 Attagene cis-factorial RARE DR5 reporter, mRNA; actives raise or lower the signal. A digest of the protocol:
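After 24 h of chemical exposure, transiently transfected HepG2 cells were lysed for total RNA; the DR5-regulated reporter transcript was quantified via RT-PCR and capillary electrophoresis, with activity fitted bidirectionally against DMSO.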

The target in test [11] is Transcription factor E2F1 (Homo sapiens) (UniProt Q01094). The test can be described thus: ATG_E2F_CIS: Attagene CIS-FACTORIAL HepG2 Assay for human E2F Transcription Factor 1 (AID 2282935). The conditions noted are these: HepG2 Attagene cis-reporter, E2F reporter RNA transcripts; actives raise or lower the signal. An outline of the steps: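 Transient MRTU transfection of HepG2; 24 h compound exposure; RNA → oligo(dT) RT → PCR → FAM label → HpaI cut → CE fluorescence. Gain/loss of signal fit against DMSO.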

Test [12] can be described thus: ATG_E_Box_CIS: Attagene CIS-FACTORIAL HepG2 Assay for human Enhancer Box (E-box) (AID 2282936). The conditions noted are these: HepG2 E-box cis-reporter transcription, actives raise or lower the signal. A digest of the protocol:
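Transiently transfected HepG2, endogenous TF-driven reporters, 24 h dosing. Readout: RT-PCR plus capillary electrophoresis of fluorescent reporter fragments. Gain or loss of signal fitted bidirectionally against DMSO baseline.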

A short description of test [13]: ATG_M_61_CIS: Attagene CIS-FACTORIAL HepG2 Assay for M61 Transcription Factor (Internal Marker) (AID 2282937). The note with it: HepG2 Attagene CIS-FACTORIAL M61 internal marker reporter; actives raise or lower the signal. A digest of the protocol:
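Endogenous transcription factor activity in HepG2 is read through transiently transfected cis-element reporter units. After 24 h dosing, RNA undergoes reverse transcription, PCR and primer extension with 6-FAM before capillary electrophoresis; DMSO-referenced bidirectional fit.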

Test [14] in a line: ATG_EGR_CIS: Attagene CIS-FACTORIAL HepG2 Assay for human Early Growth Response 1 (EGR1) (AID 2282938). The note with it: HepG2 Attagene CIS-FACTORIAL EGR reporter mRNA; actives raise or lower the signal. An outline of the steps:
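Activity is taken as induction or loss of reporter mRNA versus DMSO, fitted bidirectionally. Transcripts from cis-regulated reporter units in transiently transfected HepG2 were measured after 24 h by RT-PCR with capillary electrophoresis.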

Test [15] is described as follows: ATG_M_19_CIS: Attagene CIS-FACTORIAL HepG2 Assay for M19 Transcription Factor (Internal Marker) (AID 2282939). The conditions noted are these: HepG2 Attagene CIS-FACTORIAL M19 internal marker reporter; actives raise or lower the signal. A digest of the protocol: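 Background-control endpoint from a multiplexed HepG2 reporter panel. Cells carrying cis-regulated reporter constructs are treated 24 h, then reporter transcripts are amplified, fluorescently labelled and sized by capillary electrophoresis. DMSO defines baseline.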

Test [16] in a line: ATG_ERE_CIS: Attagene CIS-FACTORIAL HepG2 Assay for Estrogen Response Element (ERE) (AID 2282940). The conditions noted are these: HepG2 ERE cis-reporter, Attagene RNA transcript; actives raise or lower the signal. A digest of the protocol:
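Cells used were human hepatoma HepG2, transfected with multiple reporter transcription units under cis-regulatory promoters. Reporter mRNA, read 24 h post-dosing via fluorescent RT-PCR products on capillary electrophoresis, was fitted bidirectionally relative to DMSO.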

Test [17] is described as follows: ATG_Ets_CIS: Attagene CIS-FACTORIAL HepG2 Assay for human Erythroblast Transformation Specific (ETS) (AID 2282941). The conditions noted are these: HepG2 ETS cis-reporter transcription, actives raise or lower the signal. A digest of the protocol: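 Bidirectional fit versus DMSO of reporter mRNA signal, detected by RT-PCR and capillary electrophoresis in HepG2 cells transiently transfected with cis-element reporters and dosed 24 h.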

In test [18] the target is Hepatocyte nuclear factor 3-beta (Homo sapiens) (UniProt Q9Y261). The test can be described thus: ATG_FoxA2_CIS: Attagene CIS-FACTORIAL HepG2 Assay for human Forkhead box A2 (FOXA2) (AID 2282942). The conditions noted are these: HepG2 cis-reporter transcription factor activity, 24 h; actives raise or lower the signal. A digest of the protocol:
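Reporter transcript induction is measured by fluorescence after capillary electrophoresis of RT-PCR products from HepG2 cells exposed 24 h. Cis-regulated reporter units report endogenous factor activity; curves fitted both directions against DMSO.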

The nature of test [19]: ATG_FoxO_CIS: Attagene CIS-FACTORIAL HepG2 Assay for human Forkhead box O (FoxO) (AID 2282943). The conditions noted are these: HepG2 Attagene cis-reporter, FoxO element, mRNA; actives raise or lower the signal. A digest of the protocol:
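Transfected HepG2 reporter cells exposed to test chemical for 24 h; reporter RNA measured by reverse transcription, PCR and fluorescent capillary electrophoresis; curves fitted for increases and decreases against DMSO.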

Test [20] can be described thus: ATG_GATA_CIS: Attagene CIS-FACTORIAL HepG2 Assay for human GATA Binding Protein (AID 2282944). The conditions noted are these: HepG2 GATA cis-element reporter, Attagene multiplex mRNA; actives raise or lower the signal. A digest of the protocol:
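Endogenous transcription factor activity was captured through cis-promoter-driven reporters in transfected HepG2 cells. After 24 h exposure, reporter transcripts were quantified by RT-PCR with fluorescent capillary electrophoresis, and responses fitted both directions against DMSO.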

Chain of Retinoic acid receptor alpha (Homo sapiens) (P10276 whole entry, looked up): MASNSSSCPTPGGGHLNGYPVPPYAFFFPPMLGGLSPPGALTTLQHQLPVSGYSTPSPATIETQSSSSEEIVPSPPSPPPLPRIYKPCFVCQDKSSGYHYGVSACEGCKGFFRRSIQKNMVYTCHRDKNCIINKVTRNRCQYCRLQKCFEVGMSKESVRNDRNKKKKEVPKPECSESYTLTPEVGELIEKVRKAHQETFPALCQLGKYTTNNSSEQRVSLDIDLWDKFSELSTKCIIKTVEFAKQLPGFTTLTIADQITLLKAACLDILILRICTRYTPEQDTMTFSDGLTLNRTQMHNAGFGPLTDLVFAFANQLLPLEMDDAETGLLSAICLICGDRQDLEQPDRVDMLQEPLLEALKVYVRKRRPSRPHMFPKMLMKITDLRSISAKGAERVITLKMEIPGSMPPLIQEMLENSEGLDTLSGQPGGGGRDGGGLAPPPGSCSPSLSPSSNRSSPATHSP
Chain of Aryl hydrocarbon receptor (Homo sapiens) (P35869 whole entry, looked up): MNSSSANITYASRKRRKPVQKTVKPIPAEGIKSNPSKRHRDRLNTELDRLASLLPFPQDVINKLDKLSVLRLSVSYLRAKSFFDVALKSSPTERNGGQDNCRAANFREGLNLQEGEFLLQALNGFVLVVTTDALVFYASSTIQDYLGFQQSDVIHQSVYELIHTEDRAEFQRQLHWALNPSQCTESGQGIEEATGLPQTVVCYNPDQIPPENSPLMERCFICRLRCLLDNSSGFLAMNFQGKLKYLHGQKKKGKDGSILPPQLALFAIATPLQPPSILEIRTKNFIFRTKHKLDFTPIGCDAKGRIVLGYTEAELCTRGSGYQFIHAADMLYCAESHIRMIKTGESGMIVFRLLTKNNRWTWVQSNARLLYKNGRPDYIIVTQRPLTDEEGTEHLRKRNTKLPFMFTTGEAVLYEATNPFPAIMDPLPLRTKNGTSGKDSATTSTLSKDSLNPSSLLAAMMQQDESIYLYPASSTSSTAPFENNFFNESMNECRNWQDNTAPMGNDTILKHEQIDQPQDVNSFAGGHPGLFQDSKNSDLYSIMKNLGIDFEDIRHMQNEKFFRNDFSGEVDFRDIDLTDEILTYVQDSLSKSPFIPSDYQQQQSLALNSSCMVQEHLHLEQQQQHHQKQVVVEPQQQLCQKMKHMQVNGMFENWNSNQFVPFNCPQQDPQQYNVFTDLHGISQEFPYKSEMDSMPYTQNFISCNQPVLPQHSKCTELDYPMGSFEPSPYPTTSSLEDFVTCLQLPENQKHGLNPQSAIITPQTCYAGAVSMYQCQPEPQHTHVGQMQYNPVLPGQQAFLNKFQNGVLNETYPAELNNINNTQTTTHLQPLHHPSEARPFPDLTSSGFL
Chain of CCAAT/enhancer-binding protein beta (Homo sapiens) (P17676 whole entry, looked up): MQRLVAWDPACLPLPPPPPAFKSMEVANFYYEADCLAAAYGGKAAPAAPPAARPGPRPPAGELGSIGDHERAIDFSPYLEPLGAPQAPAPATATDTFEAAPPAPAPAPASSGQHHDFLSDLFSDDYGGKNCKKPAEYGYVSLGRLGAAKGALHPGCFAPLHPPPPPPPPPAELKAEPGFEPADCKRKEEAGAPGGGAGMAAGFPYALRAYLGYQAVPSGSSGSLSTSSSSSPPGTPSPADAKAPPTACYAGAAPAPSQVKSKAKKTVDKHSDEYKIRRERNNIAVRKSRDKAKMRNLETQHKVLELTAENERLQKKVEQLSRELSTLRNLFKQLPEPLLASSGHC
Chain of Transcription factor E2F1 (Homo sapiens) (Q01094 whole entry, looked up): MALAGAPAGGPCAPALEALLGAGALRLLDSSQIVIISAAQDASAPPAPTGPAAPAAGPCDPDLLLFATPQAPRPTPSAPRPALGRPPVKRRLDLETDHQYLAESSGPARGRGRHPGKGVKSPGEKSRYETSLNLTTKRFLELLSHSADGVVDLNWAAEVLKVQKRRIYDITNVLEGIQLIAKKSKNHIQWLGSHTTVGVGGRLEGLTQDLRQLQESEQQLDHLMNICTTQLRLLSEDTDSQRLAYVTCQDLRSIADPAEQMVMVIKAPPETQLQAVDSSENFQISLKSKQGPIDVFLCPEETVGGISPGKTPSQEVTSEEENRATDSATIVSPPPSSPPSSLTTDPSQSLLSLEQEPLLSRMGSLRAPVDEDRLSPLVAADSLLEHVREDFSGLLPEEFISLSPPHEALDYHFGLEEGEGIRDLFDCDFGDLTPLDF
Chain of Hepatocyte nuclear factor 3-beta (Homo sapiens) (Q9Y261 whole entry, looked up): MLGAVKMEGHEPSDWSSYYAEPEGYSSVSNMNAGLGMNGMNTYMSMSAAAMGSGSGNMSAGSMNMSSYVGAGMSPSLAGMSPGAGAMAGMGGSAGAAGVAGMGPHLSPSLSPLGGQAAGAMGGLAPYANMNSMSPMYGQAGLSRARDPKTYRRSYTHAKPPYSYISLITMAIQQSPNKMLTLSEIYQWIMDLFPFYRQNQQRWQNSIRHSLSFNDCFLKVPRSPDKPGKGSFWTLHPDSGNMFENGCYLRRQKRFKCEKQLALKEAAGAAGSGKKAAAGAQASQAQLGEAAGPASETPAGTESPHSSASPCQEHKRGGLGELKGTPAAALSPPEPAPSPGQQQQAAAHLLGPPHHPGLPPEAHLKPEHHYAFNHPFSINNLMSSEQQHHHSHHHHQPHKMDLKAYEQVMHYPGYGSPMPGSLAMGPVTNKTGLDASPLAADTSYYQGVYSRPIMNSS

Regarding `C1CNCCN1`, the call in test [1], in test [2], in test [3], in test [4], in [5] and in test [6] was inactive. Further, the call in test [7], in test [8], in test [9], in test [10], in test [11] and in test [12] was inactive. In addition, the result in [13], in test [14], in [15], in test [16], in test [17] and in test [18] was inactive. For the same molecule, the molecule was called inactive in test [19] and in test [20].

For `Cn1ccnc1`, the molecule was called inactive in test [1], in test [2], in test [3], in test [4], in test [5] and in [6]. For the same molecule, the molecule was called inactive in test [7], in test [8], in [9], in [10], in [11] and in [12]. The outcome in test [13], in test [14], in test [15], in test [16], in test [17] and in [18] was inactive. The outcome in [19] and in [20] was inactive.

As to `COC(Cc1ccccc1)OC`, the outcome in [1], in test [2], in test [3], in test [4], in test [5] and in test [6] was inactive. The molecule was classed as inactive in test [7], in test [8], in test [9], in test [10], in [11] and in test [12]. Further, the molecule was called inactive in test [13], in test [14], in test [15], in test [16], in test [17] and in [18]. The molecule was classed as inactive in test [19] and in test [20].

In the case of `O=C(OCCc1ccccc1)c1ccccc1`, the call in test [1], in test [2], in test [3], in [4], in test [5] and in [6] was inactive. For the same molecule, the molecule was called inactive in test [7], in [8], in [9], in test [10], in [11] and in [12]. In addition, the call in test [13], in test [14], in test [15], in test [16], in test [17] and in test [18] was inactive. Besides, the result in [19] and in test [20] was inactive.

Take `CCCCCCOC(=O)CCCCC(=O)OCCCCCC`: the call in test [1], in test [2], in test [3], in [4], in test [5] and in test [6] was inactive. Moreover, the molecule was classed as inactive in test [7], in test [8], in test [9], in test [10], in test [11] and in test [12]. Besides, the call in test [13], in [14], in [15], in [17], in test [18] and in [19] was inactive. In addition, the molecule was called inactive in test [20]. Further, in [16], the half-maximal activity concentration (AC50) is 27.5 µM (active).

Turning to `CC(C=O)c1ccccc1` (stereo not given), the outcome in test [1], in [2], in [3], in test [4], in [5] and in test [6] was inactive. Also, the molecule was called inactive in test [7], in test [8], in test [9], in [10], in test [11] and in test [12]. For the same molecule, the outcome in [13], in test [14], in test [15], in test [16], in [17] and in [18] was inactive. For the same molecule, the outcome in test [19] and in test [20] was inactive.

Regarding `O=C(O)CCCC(=O)O`, the call in test [1], in test [2], in test [3], in test [4], in test [5] and in [6] was inactive. Further, the outcome in test [7], in [8], in test [9], in test [10], in test [11] and in test [12] was inactive. Further, the call in test [13], in test [14], in test [15], in test [16], in [17] and in test [18] was inactive. The molecule was called inactive in test [19] and in test [20].

The term AC50 denotes the midpoint of the concentration-response curve, whichever way the signal moves.
